Data taken from PubChem BioAssay AID602449 (Sanford-Burnham Center for Chemical Genomics, 2012).
Out of some 360,000 compounds screened, about 5,000 (1.4%) were called active.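 How the source made its calls: active means inhibition of 50% or more, scaled per plate between neutral and stimulator controls; inactive means the rest.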 This excerpt belongs to a sample that is enriched for actives.

Assay: blockers of Ca2+-induced mitochondrial swelling – biochemical, isolated mouse mitochondria, absorbance, primary screen (AID 602449);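 further: 0% = DMSO wells given calcium and 100% = 1 mM EGTA wells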
Conditions: 30 min, at 10 µM, active compounds read high

Compound | inhibition
Cc1cccc(NS(=O)(=O)c2ccc(C(=O)NCC(C)(C)N3CCOCC3)cc2)c1C | 1.5% (inactive)
COc1ncnc2c1N=C1CC(C)(C)CC(N)=C1S2 | 0.5% (inactive)
O=C(NNC(=O)c1csc(-c2cccnc2)n1)Nc1ccc(Cl)cc1 | 56.5% (active)
O=C(c1ccc(Br)o1)N(c1ccccn1)C1CCCCC1 | 8.3% (inactive)
Cc1ccc(Nc2c(O)nc[nH]c2=O)cc1C | -0.6% (inactive)
CCCCCCCCCCCCN1C(=O)CSC1c1cccnc1 (stereo not given) | 62.4% (active)
CCOc1cc(-c2noc(CCCC(=O)NC3CCCCC3)n2)ccc1OC | 0.3% (inactive)
CCOC(=O)c1c(NC(=O)Cn2nc(C(F)(F)F)cc2C)sc2c1CCC2 | 4% (inactive)
CCCCc1nc(NCc2ccccc2)c(C#N)c2c1CCCC2 | 5.4% (inactive)
Cc1ccc(C)c(OCCC(=O)OCC(=O)N2CCN(c3ccccc3)CC2)c1 | -0.6% (inactive)
N#Cc1cccc(Nc2c3c(nc4ccccc24)CCCC3)c1 | 6.5% (inactive)
COc1ccccc1N(C(=O)Cn1nnc2ccccc21)C(C(=O)NCc1ccco1)c1ccc(C)o1 (stereo not given) | 4% (inactive)
O=C(CCN1CCc2ccccc2C(O)(c2ccccc2)C1)c1ccc2c(c1)OCCO2 (stereo not given) | 2.6% (inactive)
CC(=O)Nc1ccc(NS(=O)(=O)c2cc(C)sc2C)cc1 | 0.5% (inactive)
Cc1c(Cl)cccc1NC(=O)NCCCN1CCCC1=O | -0.1% (inactive)
CCOc1ccc(S(=O)(=O)N2CCC(C(=O)NCc3ccccn3)CC2)cc1Cl | -0.8% (inactive)
COc1ccc(C(=O)c2c(C)oc3cc([N+](=O)[O-])c(O)c([N+](=O)[O-])c23)cc1 | 3.3% (inactive)
O=C(CN(C(=O)CCC(=O)Nc1nccs1)c1ccc(F)cc1)NCc1ccc2c(c1)OCO2 | -0.8% (inactive)
COc1ccc(-c2noc(CCC(=O)N3CCN(c4cccc(C)c4)CC3)n2)cc1 | 0.4% (inactive)
CNS(=O)(=O)c1ccc(NC(=O)Nc2ccc3c(c2)OCO3)cc1 | 0.6% (inactive)

Compound | inhibition
CC1(C)CC(=O)c2cc(OCC(=O)NCC3CCCO3)ccc2O1 (stereo not given) | -1.4% (inactive)
NNC(=O)COc1ccc(C2SCCS2)cc1 | -1% (inactive)
Cc1cc(C=O)c(C)n1-c1ccc(NC2CCCCC2)c([N+](=O)[O-])c1 | 80.6% (active)
Cc1ccc(C(=O)NC23CC4CC(CC(C4)C2)C3)c(Cl)c1 | -0.2% (inactive)
Cc1nnc(NC(=O)Nc2ccc(Cl)c(Cl)c2)s1 | 88.5% (active)
CS(=O)(=O)N(CC(=O)Nc1ccc(Cl)c(Cl)c1)C1CCCCC1 | 61.3% (active)
COc1ccc(S(=O)(=O)N2CCOCC2)cc1NC(=O)Cc1c(F)cccc1Cl | -0.8% (inactive)
CC(C)(C)c1cc(NC(=O)NN2CCOCC2)nn1-c1c(Cl)cc(Cl)cc1Cl | -1.3% (inactive)
CN(C)c1nc2n(c(=O)n1)CCO2 | -0.8% (inactive)
O=[N+]([O-])c1c(NCCO)cc(Sc2nc3ccccc3s2)c2nonc12 | 4.8% (inactive)
CSc1nccc(NC(=O)c2ccc(C(C)(C)C)cc2)n1 | 95.6% (active)
O=C(Nc1cccc(Cl)c1)Nc1ccccc1NS(=O)(=O)c1cccs1 | 87.7% (active)
O=C(Nc1nc(-c2ccc3c(c2)OCO3)cs1)c1ccncc1 | 72.3% (active)
COc1ccc(/C=C/C(=O)c2c(O)cc(OC)cc2OC)cc1 | 1.2% (inactive)
CC[C@@H](C)[C@@H](C(=O)N1CCN(C(=O)OC(C)(C)C)CC1)n1cc(CCC(=O)O)nn1 | -0.6% (inactive)
CCOC(=O)N1CCN(C(=O)c2nn(-c3ccc(C)cc3)c(=O)c3c2c2ccccc2n3C)CC1 | 11.3% (inactive)
N#C[C@]1(S(=O)(=O)c2ccccc2)C[C@@H]2ON=C(c3cccc(Br)c3)[C@@H]2C1 | 72.4% (active)
Cn1c(Cc2cccc3ccccc23)nnc1SCC(=O)N1CCN(c2cccc(Cl)c2)CC1 | -0.5% (inactive)
CC(=O)OC(COc1ccc(F)cc1)Cn1cnc2ccccc21 (stereo not given) | 0.4% (inactive)
COc1ccc(C(C)(O)c2nc(-c3cc(F)cc(F)c3)cs2)cc1 (stereo not given) | 1.2% (inactive)

Compound | inhibition
O=C(NCCc1ccccc1)c1ccc2c(c1)N(Cc1ccccc1)CCS2 | 0.6% (inactive)
O=C1NC[C@H](CCCCN2C[C@H](Cc3ccccc3)N(Cc3ccccc3)C(=O)C2=O)N(CCc2ccc(O)cc2)C1=O | -0.9% (inactive)
COc1cc(NS(=O)(=O)c2ccc(NC(C)=O)cc2)cc(OC)c1 | 54% (active)
CCN(CC(=O)NCCCN1CCOCC1)S(=O)(=O)c1cc(Cl)ccc1Cl | -1.1% (inactive)
Oc1c(Br)cccc1/C=N/Nc1c(F)c(F)c(F)c(F)c1F | 102% (active)
COc1cc(C(=O)NCc2cc3cc(Cl)ccc3n2C)cc(OC)c1OC | 0.7% (inactive)
COc1ccc(NS(=O)(=O)c2ccc(NC(=S)NC(=O)CC(C)C)cc2)cc1 | 0.5% (inactive)
CN(C)CC/C=C1\c2ccccc2CSc2ccccc21 | 2.3% (inactive)
O=C(c1cccc(F)c1)N1CCN(c2ccc([N+](=O)[O-])c3cccnc23)CC1 | 0.3% (inactive)
O=c1c2cc(Br)ccc2nc(-c2cccc(Cl)c2)n1O | 0.6% (inactive)
Cc1cccc(C(=O)Nc2ccc(Oc3cnccn3)cc2)c1 | 0.7% (inactive)
S=C(NCc1ccc(Cl)cc1)NC1CCCCC1 | 67.6% (active)
O=C(c1ccc2c(c1)OCCO2)C1CCN(S(=O)(=O)c2cccc(F)c2)CC1 | -4.7% (inactive)
Cc1ccc2c(c1)C(c1ccccc1)N(C(=O)c1ccc(S(=O)(=O)N3CCOCC3)cc1)CC(=O)N2 (stereo not given) | -0.3% (inactive)
Cc1nc(-c2nnc(SCC(=O)Nc3cc(C(F)(F)F)cc(C(F)(F)F)c3)n2C)cs1 | 4.6% (inactive)
Cc1cc(Cl)c(S(=O)(=O)NCCC(=O)O)cc1OCC(N)=O | -1.7% (inactive)
O=C(Nc1ccccc1)Nc1nc2ccccc2s1 | 96.5% (active)
CCC(C)(C)NC(=O)CN(C(=O)CCC(=O)Nc1nccs1)c1ccc2c(c1)OCO2 | 0.4% (inactive)
Cc1ccc(-c2ccc(=O)n(Cc3ccc(F)cc3Cl)n2)cc1 | 0% (inactive)
CC(NC(=S)Nc1ccccc1)C1COc2ccccc2O1 (stereo not given) | 83.4% (active)
